POLK inh: blocks human DNA polymerase kappa activity. Q9UBT6. 0.53% of 400,000 active. purified Pol kappa, fluorescent DNA synthesis assay, 10 min. AID 588579. Potency, µM (doses to about 107 µM), for inactives: at the top dose activity, negative = inhibition, hits mostly inhibitors; further: on the % scale 0 is the no-effect control and ±100 the full control effect
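Kinetic fluorescence readout at 0 and 10 min followed reaction start with substrate at 50 nM final. Beforehand, enzyme (10 nM Pol kappa) stood 15 min with compound at room temperature; buffer-only wells were negative controls.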
TDP1 block: blocks human tyrosyl-DNA phosphodiesterase 1 | Q9NUW8 | recombinant TDP1, AlphaScreen DNA substrate cleavage | Potency, µM (highest dose often 130 µM), inactives show at the top dose activity change, negative = inhibition, actives largely listed as inhibitors | 0.28% of 350,000 active | AID 485290; further: on the % scale 0 is the no-effect control and ±100 the full control effect; nearly all actives have a fitted effect of over 40% in size
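Enzyme-compound mixtures sat 15 min at room temperature, followed by a 5 min reaction with 15 nM final substrate and 10 min with AlphaScreen beads. Recombinant human Tdp1 was used at 1 nM final.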
POLI inh: DNA polymerase iota (human) inhibition; AID 588590; Potency, µM (top dose mostly 115 µM), for the others: top-dose activity, negative = inhibition, actives largely listed as inhibitors; 1% of 390,000 active; Q9UNA4; Pol iota fluorescent replication assay, 10 min
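Pol iota at 10 nM preincubated 15 min with compounds at room temperature; reaction started with fluorescent substrate, 50 nM final. Fluorescence read kinetically at 0 and 10 min; buffer-only wells as negative control.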
FEN1 inhibitor: human FEN1 inhibition; Recombinant FEN1 flap cleavage, fluorescence, 15 min; Potency, µM (series often up to 114 µM), for inactives: top-dose activity change, negative = inhibition, actives largely listed as inhibitors; P39748; 0.35% of 390,000 active; further: on the % scale 0 is the no-effect control and ±100 the full control effect; nearly all actives have a fitted effect of over 65% in size
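Potency values derive from four-parameter Hill fits of normalized qHTS data. The reaction used 10 nM FEN1 preincubated 15 min at room temperature with compound, then 50 nM DNA substrate, read at 0 and 15 min.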
POLB inh: DNA polymerase beta (human) inhibition; Pol beta primer extension/strand displacement, fluorescence kinetic; P06746; AID 485314; 1.3% of 340,000 active; Potency, µM (titrated, usually from 114 µM), without a hit: top-dose activity change, negative = inhibition, most hits filed as inhibitors; further: on the % scale 0 is the no-effect control and ±100 the full control effect
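Kinetic readout of DNA synthesis with strand displacement by Pol beta. Compound and 10 nM enzyme sit 15 min at room temperature; 50 nM substrate starts the reaction, read immediately and at 10 min.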
Pol eta inh: inhibitors of human DNA polymerase eta | Q9Y253 | recombinant Pol eta, fluorescent DNA replication assay | Potency, µM (titrated, usually from 114 µM), without a hit: at the highest dose activity change, negative = inhibition, most hits filed as inhibitors | 1.2% of 390,000 active | AID 588591; further: on the % scale 0 is the no-effect control and ±100 the full control effect
Target sequence (Q9Y253 whole entry, looked up): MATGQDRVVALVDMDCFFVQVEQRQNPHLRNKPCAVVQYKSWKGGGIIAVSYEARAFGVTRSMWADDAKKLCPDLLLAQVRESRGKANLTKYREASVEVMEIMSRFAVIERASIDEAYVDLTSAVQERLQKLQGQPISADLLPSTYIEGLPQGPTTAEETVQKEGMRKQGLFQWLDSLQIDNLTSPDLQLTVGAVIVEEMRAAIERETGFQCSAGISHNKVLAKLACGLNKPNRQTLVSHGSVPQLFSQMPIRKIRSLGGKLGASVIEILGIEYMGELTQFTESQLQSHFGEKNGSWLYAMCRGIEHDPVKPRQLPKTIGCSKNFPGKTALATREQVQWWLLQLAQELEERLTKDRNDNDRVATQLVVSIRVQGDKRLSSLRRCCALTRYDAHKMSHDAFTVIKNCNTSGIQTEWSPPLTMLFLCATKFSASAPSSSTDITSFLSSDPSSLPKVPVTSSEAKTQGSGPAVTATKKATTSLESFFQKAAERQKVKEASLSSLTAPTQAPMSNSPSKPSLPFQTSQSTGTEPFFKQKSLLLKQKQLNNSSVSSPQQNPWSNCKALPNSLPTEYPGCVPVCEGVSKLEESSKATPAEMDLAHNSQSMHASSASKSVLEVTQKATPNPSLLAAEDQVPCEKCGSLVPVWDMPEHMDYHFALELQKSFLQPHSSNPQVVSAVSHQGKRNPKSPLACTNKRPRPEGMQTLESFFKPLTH
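Fluorescent replication assay: 50 nM final substrate added after a 15 min room-temperature compound preincubation with 10 nM enzyme. Signal taken at 0 min and again at 10 min.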
Starred values were filed as active, the others as inactive; u = inconclusive; x = not tested or not shown; ! = not confirmed by another sample; [ ] = dose if it differs, or a comment. In the library only some 2.4% were active in any assay of this set; here they are far more common. The call rests on the fitted dose curve; in most records, active means well fitted curve in the direction sought with a large enough effect; inconclusive means small, poorly fitted or top-dose-only effect, or another doubt; inactive means no such curve, though single readings can be large; an effect the other way counts as inactive or inconclusive. Potency means the concentration at half of the fitted maximal effect.

SMILES	POLK inh	TDP1 block	POLI inh	FEN1 inhibitor	POLB inh	Pol eta inh
Cc1ccc(N2CCN(S(=O)(=O)c3nnc(NC(=O)c4ccco4)s3)CC2)cc1	-16%	x	-13%	14%	u	79µM*
O=C(/C=C/c1ccc(O)c(O)c1)OC1C[C@](O)(C(=O)O)C[C@@H](O)[C@H]1O (stereo not given in full)	x	15%	x	x	x	x
CCOC(=O)CSc1nc(=O)n2ccc(C)cc2n1	-5%	-2%	-9%	-3%	49%	-12%
O=S(=O)(c1ccc2c(c1)OCCO2)N1CCCN(S(=O)(=O)c2c(F)cccc2F)CC1	6%	2%	-2%	-3%	x	-14%
CCCN(CCC)CC(O)CN(c1ccccc1)S(=O)(=O)c1ccc(C)cc1 (stereo not given)	-9%	2%	4%	-15%	-1%	2%
COC(CNC(=O)c1cccnc1)OC	12%	6%	-16%	-2%	34%	-7%
COc1ccc(-c2cc(C(F)(F)F)nc(-n3nc(C(F)(F)F)cc3C)n2)cc1	-13%	-1%	5%	u	-14%	-29%
CS(=O)(=O)NN1C(=O)c2ccccc2NC1c1cccc(O)c1 (stereo not given)	2%	5%	70%	-4%	31%	-11%
Cc1cc(C=O)c(C)n1-c1sc2c(c1C(=O)O)CCCC2	-9%	1%	13%	8%	-6%	u
O=S(=O)(O)c1cc(O)c2c(N=Nc3ccc(Nc4ccccc4)c4c(S(=O)(=O)O)cccc34)cc(S(=O)(=O)O)cc2c1	3.2µM*	9%	x	x	x	x
COC(=O)c1ccccc1NC(=O)Cn1c(=O)n(CCCC(=O)NCc2ccccc2OC)c(=O)c2ccccc21	4%	2%	10%	-12%	30%	-8%
NCCNCCN	1.1µM*	3%	x	x	x	x
CC1CC(C)CN(C(=O)COC(=O)/C=C/c2ccco2)C1 (stereo not given)	-10%	22µM*	u	-1%	x	u
C(=C\c1ccnc2ccccc12)/c1ccc2ccccc2n1	0%	x	28%	u	x	x
O=C1NN(c2ccc(F)c(Cl)c2)C(=O)/C1=C\c1cccc(OC(=O)c2cccs2)c1	u	7%	u	-16%	u	20µM*
COc1cccc(NCc2nnc(SC(C(=O)N(C)C)c3ccccc3)n2C2CCCCC2)c1 (stereo not given)	-12%	x	1%	-9%	x	x
O=C(c1nc2ccc(Cl)cn2c1CN1CCCC1)N1CCc2ccccc2C1	u	-19%	18µM*	-20%	u	32µM*
COc1cc2nc(N3CCCN(C)CC3)nc(NC3CCOCC3)c2cc1OC	-5%	x	-5%	-18%	x	x
Cc1c2ccccc2nc2c(F)c(NCCO)c(F)c(F)c12	79µM*	0%	u	u	u	u
O=C(O)c1ccccc1NS(=O)(=O)c1cccc(-n2sc3ccccc3c2=O)c1	-35%	u	25µM*	89µM*	u	50µM*
Cc1ccc(-n2[nH]c(C)c(C=Nc3ccc(S(=O)(=O)Nc4nccs4)cc3)c2=O)cc1	x	7%	x	x	4%	x
O=C(O)c1cccc(S(=O)(=O)Nc2cccc(S(=O)(=O)N3CCCCCC3)c2)c1	-16%	3%	89µM*	3%	4%	2%
Fc1ccccc1N1CCN(C(c2ccncc2)c2nnnn2C2CCCC2)CC1 (stereo not given)	-5%	6%	79µM*	8%	4%	-13%
Cc1ccccc1Cn1c(=O)n(Cc2ccc(Cl)cc2)c(=O)c2cccnc21	-35%	-6%	-6%	-9%	13%	0%
S=c1[nH]nc(-c2ccccc2)n1/N=C/c1cccc(Br)c1	-1%	x	100%	0%	2%	2%
SMILES	POLK inh	TDP1 block	POLI inh	FEN1 inhibitor	POLB inh	Pol eta inh
CCCC(C)NC(=O)c1c2c(nc3ccccc13)CCC2 (stereo not given)	u	-4%	u	-1%	18µM*	u
C=CCn1c(SCc2nc3scc(-c4ccccc4)c3c(=O)[nH]2)nnc1-c1ccccc1F	-11%	4%	5%	-13%	4%	-5%
CC(=O)c1ccc(-n2c(CCC(=O)O)ccc2-c2cccs2)cc1	-17%	-2%	u	10%	u	u
CCOC(=O)c1ccc(NS(=O)(=O)c2ccc(SC)cc2)cc1	-7%	7%	79µM*	-17%	-14%	-4%
COC(=O)CN1C(=O)[C@H]2[C@@H](c3ccc(C)o3)N3C(=O)CN(Cc4ccccn4)C(=O)[C@@]3(Cc3ccccc3)[C@H]2C1=O	14%	x	38%	14%	50%	-21%
O=C(/C=C/c1ccccc1)c1cc(Br)ccc(=O)c1O	40µM*	x	3.2µM*	u	u	u
C=CC(=O)Oc1ccc(N2Cc3ccccc3C2=O)cc1	-38%	x	40µM*	-10%	x	32µM*
CCc1nc2cccnc2n1-c1ccc(CC(=O)O)cc1	-24%	x	64%	-5%	-1%	50µM*
O=[N+]([O-])c1ccc(O)c(Nc2ncnc3ccccc23)c1	-11%	4%	-19%	-4%	28µM*	u
Cc1cccn2c(=O)c3cc(C(=O)NCCC4=CCCCC4)n(C)c3nc12	-3%	-3%	28%	15%	-1%	-1%
Cc1cccc2c1-c1sc(C(=O)NCCc3ccc(Cl)cc3)cc1CO2	-34%	-5%	u	-15%	8.9µM*	-16%
Cc1nn(-c2ccccc2)c2nc(N)c(C#N)c(-c3ccc(O)c(O)c3)c12	-3%	x	u	-23%	u	50µM*
Cc1cccc(Nc2ccccc2C(=O)O)c1C	14%	0.011µM*!	11%	20%	12%	-2%
COC(=O)c1cc(C(=O)c2cc(F)ccc2O)cn2c(=O)c3c(C)c(C)sc3nc12	-21%	x	u	-16%	32µM*	-15%
COc1ccc(NC(=O)CSc2nc(SC)ns2)cc1	1%	x	7%	-3%	89µM*	-10%
COc1ccc(N/C(N)=N/c2nc(C)cc(C)n2)c(OC)c1	0%	0%	27%	-12%	-11%	-6%
